# Measured values from PMC7862700, “An all-to-all approach to the identification of sequence-specific readers for epigenetic DNA modifications on cytosine”.
# Columns and labels:
# Assay in all cases: DAPPL (digital affinity profiling via proximity ligation, sequencing); 10 mM Tris-HCl pH 7.5, 50 mM NaCl, 1 mM DTT, 4% glycerol, room temperature, 30 min; GST-TFs on glutathione beads, 16-mer random dsDNA library, 0.1% formaldehyde crosslink after washing; high values mean tight binding
# [1] = target: T1, FLI1 (Homo sapiens, UniProt Q01543 1-452); settings: protein: recombinant; tags: N-terminal GST; dsDNA, one strand shown
# T1 sequence: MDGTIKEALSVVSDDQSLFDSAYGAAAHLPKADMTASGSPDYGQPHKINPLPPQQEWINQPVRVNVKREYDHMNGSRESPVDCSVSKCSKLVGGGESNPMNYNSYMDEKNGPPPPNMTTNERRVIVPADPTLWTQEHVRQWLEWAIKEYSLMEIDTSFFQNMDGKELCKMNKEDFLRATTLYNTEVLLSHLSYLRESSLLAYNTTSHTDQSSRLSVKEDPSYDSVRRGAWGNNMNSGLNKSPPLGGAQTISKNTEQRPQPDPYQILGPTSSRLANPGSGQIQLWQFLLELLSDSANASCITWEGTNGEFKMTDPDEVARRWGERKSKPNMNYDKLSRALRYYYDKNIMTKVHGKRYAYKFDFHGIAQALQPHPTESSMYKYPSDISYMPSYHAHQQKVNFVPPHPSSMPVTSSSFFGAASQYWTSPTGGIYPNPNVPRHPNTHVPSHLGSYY
# In short: (§1)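 Each value of binding signal is a hexamer's read frequency for a factor divided by the same hexamer's frequency in the tag-only sample. Barcoded, bead-captured GST fusions of human transcription factors made in yeast were pooled with that sample and incubated with 200 nmole of a random double-stranded 16-mer DNA library in Tris/NaCl/DTT/glycerol buffer at room temperature for 30 min. Washing, 0.1% formaldehyde crosslinking, proximity ligation, PCR and Illumina NextSeq500 sequencing followed.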
# [2] = target: T2, ELK1 (Homo sapiens, UniProt P19419 1-428); settings: protein: recombinant; tags: N-terminal GST; dsDNA, one strand shown
# T2 sequence: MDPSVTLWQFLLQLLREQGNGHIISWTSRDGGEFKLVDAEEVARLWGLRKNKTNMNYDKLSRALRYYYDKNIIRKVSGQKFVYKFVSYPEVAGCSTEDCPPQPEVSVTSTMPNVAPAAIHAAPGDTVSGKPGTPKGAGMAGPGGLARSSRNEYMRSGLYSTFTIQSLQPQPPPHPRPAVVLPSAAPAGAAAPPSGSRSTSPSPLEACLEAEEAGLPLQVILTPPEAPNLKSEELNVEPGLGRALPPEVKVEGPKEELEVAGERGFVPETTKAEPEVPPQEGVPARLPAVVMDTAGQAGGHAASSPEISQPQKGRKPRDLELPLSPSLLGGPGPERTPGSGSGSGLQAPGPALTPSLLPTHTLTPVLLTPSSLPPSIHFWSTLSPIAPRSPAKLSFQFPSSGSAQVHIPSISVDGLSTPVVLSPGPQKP
# In short: as §1
# [3] = target: T3, GABPA (Homo sapiens, UniProt Q06546 1-454); settings: protein: recombinant; tags: N-terminal GST; dsDNA, one strand shown
# T3 sequence: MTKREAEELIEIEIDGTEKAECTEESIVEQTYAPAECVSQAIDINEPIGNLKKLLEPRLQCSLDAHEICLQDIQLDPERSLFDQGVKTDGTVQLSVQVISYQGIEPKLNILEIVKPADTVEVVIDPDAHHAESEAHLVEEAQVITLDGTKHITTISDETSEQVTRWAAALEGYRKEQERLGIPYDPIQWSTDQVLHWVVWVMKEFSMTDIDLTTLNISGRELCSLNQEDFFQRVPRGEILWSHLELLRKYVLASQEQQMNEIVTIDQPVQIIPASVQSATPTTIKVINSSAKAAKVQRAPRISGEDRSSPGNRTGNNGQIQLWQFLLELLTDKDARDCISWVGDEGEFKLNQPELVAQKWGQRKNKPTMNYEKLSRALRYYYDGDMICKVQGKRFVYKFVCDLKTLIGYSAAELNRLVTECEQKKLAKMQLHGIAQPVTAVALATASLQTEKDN
# In short: as §1
# [4] = target: T4, ERG (Homo sapiens, UniProt P11308 1-479); settings: protein: recombinant; tags: N-terminal GST; dsDNA, one strand shown
# T4 sequence: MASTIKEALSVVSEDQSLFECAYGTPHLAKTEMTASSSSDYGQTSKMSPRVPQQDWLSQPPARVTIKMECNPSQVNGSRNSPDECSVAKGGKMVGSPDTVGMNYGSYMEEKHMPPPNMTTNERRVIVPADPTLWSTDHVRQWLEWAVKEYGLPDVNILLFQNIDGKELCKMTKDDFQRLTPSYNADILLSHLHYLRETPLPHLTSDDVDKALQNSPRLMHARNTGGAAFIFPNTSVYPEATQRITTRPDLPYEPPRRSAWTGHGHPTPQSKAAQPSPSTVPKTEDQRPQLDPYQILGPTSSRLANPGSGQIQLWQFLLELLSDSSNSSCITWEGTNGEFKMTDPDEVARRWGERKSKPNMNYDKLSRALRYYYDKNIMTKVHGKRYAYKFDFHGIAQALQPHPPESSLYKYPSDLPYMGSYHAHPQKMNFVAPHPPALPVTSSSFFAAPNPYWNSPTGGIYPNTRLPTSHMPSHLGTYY
# In short: as §1
# [5] = target: ELF1 (Homo sapiens, UniProt P32519 1-619); settings: protein: recombinant; tags: N-terminal GST; dsDNA, one strand shown
# In short: as §1
# [6] = target: T5, EHF (Homo sapiens, UniProt Q9NZC4 1-300); settings: protein: recombinant; tags: N-terminal GST; dsDNA, one strand shown
# T5 sequence: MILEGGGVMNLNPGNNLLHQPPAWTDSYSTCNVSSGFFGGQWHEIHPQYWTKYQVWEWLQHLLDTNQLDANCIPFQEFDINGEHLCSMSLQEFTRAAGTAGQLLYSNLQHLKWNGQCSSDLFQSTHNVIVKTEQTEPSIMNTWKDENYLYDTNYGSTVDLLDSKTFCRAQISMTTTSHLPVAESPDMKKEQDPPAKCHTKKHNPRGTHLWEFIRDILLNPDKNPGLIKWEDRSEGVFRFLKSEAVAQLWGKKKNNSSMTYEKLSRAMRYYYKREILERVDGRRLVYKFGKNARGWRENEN
# In short: as §1
# [7] = target: SPI1 (Homo sapiens, UniProt P17947 1-270); settings: protein: recombinant; tags: N-terminal GST; dsDNA, one strand shown
# In short: as §1
# [8] = target: SPIB (Homo sapiens, UniProt Q01892 1-262); settings: protein: recombinant; tags: N-terminal GST; dsDNA, one strand shown
# In short: as §1
# [9] = target: T6, ELK3 (Homo sapiens, UniProt P41970 1-407); settings: protein: recombinant; tags: N-terminal GST; dsDNA, one strand shown
# T6 sequence: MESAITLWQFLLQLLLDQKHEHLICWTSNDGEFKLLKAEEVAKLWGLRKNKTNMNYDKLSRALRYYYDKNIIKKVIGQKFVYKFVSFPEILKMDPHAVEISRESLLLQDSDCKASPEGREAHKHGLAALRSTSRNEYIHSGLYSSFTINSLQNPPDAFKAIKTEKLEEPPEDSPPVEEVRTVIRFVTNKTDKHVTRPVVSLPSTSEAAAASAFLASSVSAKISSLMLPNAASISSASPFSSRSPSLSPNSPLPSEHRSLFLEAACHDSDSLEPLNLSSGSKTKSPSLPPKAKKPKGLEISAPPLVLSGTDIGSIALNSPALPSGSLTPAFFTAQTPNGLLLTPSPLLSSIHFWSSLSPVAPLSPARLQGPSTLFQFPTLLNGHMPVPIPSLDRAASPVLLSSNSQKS
# In short: as §1
# [10] = target: T7, FEV (Homo sapiens, UniProt Q99581 1-238); settings: protein: recombinant; tags: N-terminal GST; dsDNA, one strand shown
# T7 sequence: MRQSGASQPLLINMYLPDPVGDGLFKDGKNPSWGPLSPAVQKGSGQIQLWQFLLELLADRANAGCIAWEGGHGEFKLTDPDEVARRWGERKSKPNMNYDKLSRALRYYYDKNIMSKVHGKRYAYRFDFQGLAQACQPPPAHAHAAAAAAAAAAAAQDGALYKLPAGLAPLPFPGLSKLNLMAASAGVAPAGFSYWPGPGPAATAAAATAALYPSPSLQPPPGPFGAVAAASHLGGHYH
# In short: as §1
# [11] = target: ETV5 (Homo sapiens, UniProt P41161 1-510); settings: protein: recombinant; tags: N-terminal GST; dsDNA, one strand shown
# In short: as §1
# [12] = target: HSF1 (Homo sapiens, UniProt Q00613 1-529); settings: protein: recombinant; tags: N-terminal GST; chain copies: 3; dsDNA, one strand shown
# In short: as §1
# [13] = target: T8, SPIC (Homo sapiens, UniProt Q8N5J4 1-248); settings: protein: recombinant; tags: N-terminal GST; dsDNA, one strand shown
# T8 sequence: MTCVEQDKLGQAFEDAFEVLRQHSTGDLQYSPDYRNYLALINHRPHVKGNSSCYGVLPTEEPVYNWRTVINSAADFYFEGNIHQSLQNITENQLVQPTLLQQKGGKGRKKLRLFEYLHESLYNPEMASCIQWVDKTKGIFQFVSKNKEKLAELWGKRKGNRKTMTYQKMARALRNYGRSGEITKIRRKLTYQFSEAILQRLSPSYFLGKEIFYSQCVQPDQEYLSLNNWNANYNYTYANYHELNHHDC
# In short: as §1
# [14] = target: ELF4 (Homo sapiens, UniProt Q99607 1-663); settings: protein: recombinant; tags: N-terminal GST; dsDNA, one strand shown
# In short: as §1
# [15] = target: T9, ELK4 (Homo sapiens, UniProt P28324-2 1-405); settings: protein: recombinant; tags: N-terminal GST; dsDNA, one strand shown
# T9 sequence: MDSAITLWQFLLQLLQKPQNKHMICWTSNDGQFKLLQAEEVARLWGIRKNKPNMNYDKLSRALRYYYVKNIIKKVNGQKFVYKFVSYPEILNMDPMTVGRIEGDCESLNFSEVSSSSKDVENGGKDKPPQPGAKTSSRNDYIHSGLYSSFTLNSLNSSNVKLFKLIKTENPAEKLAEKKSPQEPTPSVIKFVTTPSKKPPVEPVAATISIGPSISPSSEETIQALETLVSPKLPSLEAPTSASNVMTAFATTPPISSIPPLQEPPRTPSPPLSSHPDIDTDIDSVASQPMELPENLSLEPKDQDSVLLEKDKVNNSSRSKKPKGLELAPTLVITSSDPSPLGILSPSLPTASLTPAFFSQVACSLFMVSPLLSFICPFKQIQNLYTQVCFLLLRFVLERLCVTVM
# In short: as §1
# [16] = target: T10, ETV2 (Homo sapiens, UniProt O00321 1-342); settings: protein: recombinant; tags: N-terminal GST; dsDNA, one strand shown
# T10 sequence: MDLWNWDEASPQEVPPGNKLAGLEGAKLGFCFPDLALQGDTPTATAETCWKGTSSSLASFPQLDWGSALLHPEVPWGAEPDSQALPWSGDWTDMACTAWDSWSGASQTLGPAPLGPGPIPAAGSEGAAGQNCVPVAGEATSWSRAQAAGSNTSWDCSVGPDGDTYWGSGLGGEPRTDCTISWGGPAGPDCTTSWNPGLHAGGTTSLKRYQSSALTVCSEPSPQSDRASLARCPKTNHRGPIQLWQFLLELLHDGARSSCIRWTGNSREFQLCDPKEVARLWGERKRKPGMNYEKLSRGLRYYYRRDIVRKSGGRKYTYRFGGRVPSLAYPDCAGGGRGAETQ
# In short: as §1
# [17] = target: T11, ELF3 (Homo sapiens, UniProt P78545 1-371); settings: protein: recombinant; tags: N-terminal GST; dsDNA, one strand shown
# T11 sequence: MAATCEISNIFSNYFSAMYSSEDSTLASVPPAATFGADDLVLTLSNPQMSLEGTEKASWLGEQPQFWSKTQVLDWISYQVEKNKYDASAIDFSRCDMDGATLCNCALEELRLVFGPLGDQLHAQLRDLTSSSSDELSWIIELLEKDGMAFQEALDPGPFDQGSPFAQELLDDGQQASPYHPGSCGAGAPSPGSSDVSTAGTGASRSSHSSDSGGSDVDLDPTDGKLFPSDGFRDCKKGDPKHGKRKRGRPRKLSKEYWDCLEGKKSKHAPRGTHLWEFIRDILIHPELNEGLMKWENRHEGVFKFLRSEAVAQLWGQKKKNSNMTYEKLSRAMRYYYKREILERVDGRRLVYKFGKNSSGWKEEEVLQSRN
# In short: as §1
# [18] = target: CRX (Homo sapiens, UniProt O43186 1-299); settings: protein: recombinant; tags: N-terminal GST; dsDNA, one strand shown
# In short: as §1
# [19] = target: ETV1 (Homo sapiens, UniProt P50549 1-477); settings: protein: recombinant; tags: N-terminal GST; dsDNA, one strand shown
# In short: as §1
# SPIB, sequence (Q01892 whole entry): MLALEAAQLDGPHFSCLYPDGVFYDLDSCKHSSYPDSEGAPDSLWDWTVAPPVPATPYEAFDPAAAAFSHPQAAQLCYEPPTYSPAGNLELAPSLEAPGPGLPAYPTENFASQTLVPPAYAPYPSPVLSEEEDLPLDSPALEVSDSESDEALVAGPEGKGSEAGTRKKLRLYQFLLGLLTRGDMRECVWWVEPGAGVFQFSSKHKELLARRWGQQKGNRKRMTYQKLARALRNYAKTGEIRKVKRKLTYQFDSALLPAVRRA
# CRX, sequence (O43186 whole entry): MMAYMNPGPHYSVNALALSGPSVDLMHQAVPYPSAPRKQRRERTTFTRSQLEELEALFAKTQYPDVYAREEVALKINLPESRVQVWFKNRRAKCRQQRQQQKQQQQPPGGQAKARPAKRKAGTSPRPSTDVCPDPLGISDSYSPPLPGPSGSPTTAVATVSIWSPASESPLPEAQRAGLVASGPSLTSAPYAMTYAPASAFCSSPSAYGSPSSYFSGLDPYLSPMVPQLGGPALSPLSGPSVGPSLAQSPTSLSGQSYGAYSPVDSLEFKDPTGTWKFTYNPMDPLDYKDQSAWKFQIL
# ETV1, sequence (P50549 whole entry): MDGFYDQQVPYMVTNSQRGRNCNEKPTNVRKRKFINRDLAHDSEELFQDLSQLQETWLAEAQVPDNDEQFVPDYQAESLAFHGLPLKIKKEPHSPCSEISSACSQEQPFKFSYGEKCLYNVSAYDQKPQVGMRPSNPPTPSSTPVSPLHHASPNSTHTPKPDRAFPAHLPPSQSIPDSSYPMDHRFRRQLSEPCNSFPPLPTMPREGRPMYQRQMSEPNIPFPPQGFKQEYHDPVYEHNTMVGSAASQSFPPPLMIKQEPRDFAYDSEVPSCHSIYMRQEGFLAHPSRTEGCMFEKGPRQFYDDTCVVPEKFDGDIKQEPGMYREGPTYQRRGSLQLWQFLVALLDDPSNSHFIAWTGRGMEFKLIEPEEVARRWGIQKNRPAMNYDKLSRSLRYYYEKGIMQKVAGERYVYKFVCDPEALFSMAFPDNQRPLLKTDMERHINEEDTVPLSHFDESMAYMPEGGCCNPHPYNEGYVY
# HSF1, sequence (Q00613 whole entry): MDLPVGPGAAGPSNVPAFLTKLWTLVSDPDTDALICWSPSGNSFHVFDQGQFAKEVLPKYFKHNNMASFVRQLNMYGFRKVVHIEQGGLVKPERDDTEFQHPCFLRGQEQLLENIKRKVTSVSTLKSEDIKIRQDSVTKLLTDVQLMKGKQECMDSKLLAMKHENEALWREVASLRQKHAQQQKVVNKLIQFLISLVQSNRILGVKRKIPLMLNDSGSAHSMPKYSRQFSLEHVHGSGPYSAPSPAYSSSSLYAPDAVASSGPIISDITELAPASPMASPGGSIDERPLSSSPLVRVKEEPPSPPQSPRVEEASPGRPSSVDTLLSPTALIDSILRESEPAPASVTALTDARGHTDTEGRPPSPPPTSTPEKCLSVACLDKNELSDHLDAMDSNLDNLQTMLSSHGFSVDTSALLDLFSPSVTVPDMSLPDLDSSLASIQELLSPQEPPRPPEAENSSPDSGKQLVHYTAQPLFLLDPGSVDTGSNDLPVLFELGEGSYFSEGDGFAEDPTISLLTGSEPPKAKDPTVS
# ETV5, sequence (P41161 whole entry): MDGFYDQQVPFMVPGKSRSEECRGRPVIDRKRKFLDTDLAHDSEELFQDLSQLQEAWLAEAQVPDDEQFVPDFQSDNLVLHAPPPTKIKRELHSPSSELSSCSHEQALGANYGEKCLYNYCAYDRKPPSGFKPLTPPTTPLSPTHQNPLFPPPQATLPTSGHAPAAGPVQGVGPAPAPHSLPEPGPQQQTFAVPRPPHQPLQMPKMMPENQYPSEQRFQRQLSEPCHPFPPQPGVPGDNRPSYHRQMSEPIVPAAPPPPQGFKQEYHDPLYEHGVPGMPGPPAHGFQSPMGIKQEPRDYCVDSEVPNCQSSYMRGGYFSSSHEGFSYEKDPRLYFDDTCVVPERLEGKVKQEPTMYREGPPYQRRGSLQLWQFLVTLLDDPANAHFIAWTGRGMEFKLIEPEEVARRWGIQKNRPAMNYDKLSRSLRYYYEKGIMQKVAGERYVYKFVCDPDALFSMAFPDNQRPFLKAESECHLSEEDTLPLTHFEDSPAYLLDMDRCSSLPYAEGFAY
# ELF1, sequence (P32519 whole entry): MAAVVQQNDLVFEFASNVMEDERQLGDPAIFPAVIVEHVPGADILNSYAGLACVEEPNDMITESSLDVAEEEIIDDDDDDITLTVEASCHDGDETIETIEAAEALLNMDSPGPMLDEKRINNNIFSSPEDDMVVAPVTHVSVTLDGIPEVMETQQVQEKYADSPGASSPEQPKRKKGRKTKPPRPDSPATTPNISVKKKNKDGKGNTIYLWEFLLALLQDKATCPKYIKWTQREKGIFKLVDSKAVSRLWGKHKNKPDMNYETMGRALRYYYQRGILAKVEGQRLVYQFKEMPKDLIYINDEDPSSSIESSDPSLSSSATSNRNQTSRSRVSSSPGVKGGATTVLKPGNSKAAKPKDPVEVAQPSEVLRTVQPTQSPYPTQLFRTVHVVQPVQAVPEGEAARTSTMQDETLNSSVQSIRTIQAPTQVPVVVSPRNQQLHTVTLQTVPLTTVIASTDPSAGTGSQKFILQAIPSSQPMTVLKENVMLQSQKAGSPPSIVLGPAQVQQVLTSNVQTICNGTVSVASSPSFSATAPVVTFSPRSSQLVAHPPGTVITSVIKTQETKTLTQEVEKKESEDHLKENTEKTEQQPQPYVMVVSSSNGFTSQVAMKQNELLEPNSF
# ELF4, sequence (Q99607 whole entry): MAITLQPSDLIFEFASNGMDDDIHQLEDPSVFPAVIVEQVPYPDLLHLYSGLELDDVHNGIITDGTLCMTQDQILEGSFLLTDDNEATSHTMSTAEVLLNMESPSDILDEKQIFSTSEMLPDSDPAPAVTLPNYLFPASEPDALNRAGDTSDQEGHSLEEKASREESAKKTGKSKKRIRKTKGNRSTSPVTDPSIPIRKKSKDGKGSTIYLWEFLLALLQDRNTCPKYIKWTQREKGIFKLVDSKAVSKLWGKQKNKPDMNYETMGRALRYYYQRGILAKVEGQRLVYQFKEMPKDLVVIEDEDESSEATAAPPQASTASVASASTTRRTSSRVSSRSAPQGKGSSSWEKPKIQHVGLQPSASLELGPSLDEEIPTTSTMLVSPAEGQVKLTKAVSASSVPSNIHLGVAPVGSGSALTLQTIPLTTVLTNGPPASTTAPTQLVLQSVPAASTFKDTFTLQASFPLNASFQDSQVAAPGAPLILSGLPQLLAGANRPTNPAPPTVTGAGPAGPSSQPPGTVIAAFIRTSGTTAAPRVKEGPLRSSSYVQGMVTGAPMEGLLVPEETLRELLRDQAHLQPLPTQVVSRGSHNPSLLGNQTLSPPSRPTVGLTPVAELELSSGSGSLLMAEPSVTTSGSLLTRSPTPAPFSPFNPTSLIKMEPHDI
sequence,measurement,setting,value
ATTCAC,binding signal,[1],"1.23 fold enrichment (6-mer frequency, TF over GST control)"
same,binding signal,[2],"1.2 fold enrichment (6-mer frequency, TF over GST control)"
same,binding signal,[3],"1.22 fold enrichment (6-mer frequency, TF over GST control)"
same,binding signal,[4],"1.27 fold enrichment (6-mer frequency, TF over GST control)"
same,binding signal,[5],"1.34 fold enrichment (6-mer frequency, TF over GST control)"
same,binding signal,[6],"1.2 fold enrichment (6-mer frequency, TF over GST control)"
same,binding signal,[7],"1.16 fold enrichment (6-mer frequency, TF over GST control)"
same,binding signal,[8],"1.2 fold enrichment (6-mer frequency, TF over GST control)"
same,binding signal,[9],"1.35 fold enrichment (6-mer frequency, TF over GST control)"
same,binding signal,[10],"1.23 fold enrichment (6-mer frequency, TF over GST control)"
same,binding signal,[11],"1.21 fold enrichment (6-mer frequency, TF over GST control)"
same,binding signal,[12],"1.13 fold enrichment (6-mer frequency, TF over GST control)"
same,binding signal,[13],"1.1 fold enrichment (6-mer frequency, TF over GST control)"
same,binding signal,[14],"1.31 fold enrichment (6-mer frequency, TF over GST control)"
same,binding signal,[15],"1.35 fold enrichment (6-mer frequency, TF over GST control)"
same,binding signal,[16],"1.21 fold enrichment (6-mer frequency, TF over GST control)"
same,binding signal,[17],"1.27 fold enrichment (6-mer frequency, TF over GST control)"
same,binding signal,[18],"1.14 fold enrichment (6-mer frequency, TF over GST control)"
same,binding signal,[19],"1.29 fold enrichment (6-mer frequency, TF over GST control)"
